Screening results (PubChem BioAssay)
In the library only some 2.4% were active in any assay of this set; here they are far more common.
ANO1 block: mouse TMEM16A channel inhibition, primary screen. HEK293 TMEM16A/YFP iodide influx fluorescence, ionomycin. normalized B-score (activity score, 25-100; higher = stronger inhibition) at 10 µM. Q8BHY3. hit rate 1.2% among 310,000. AID 588511;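 active means ratio plate-corrected score three or more library SD toward inhibition, starting fluorescence score within five deviations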;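 further: score derived from kinetic fluorescence span divided by baseline fluorescence per well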
m5-HT2A agonist: mouse HTR2A agonism via beta-arrestin recruitment | P35363 | CHO-K1 mHTR2A beta-arrestin complementation, luminescence; percent of 30 µM serotonin response | hit rate 0.66% among 360,000 | activation, % at 7.6 µM;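 active means activation above a run cutoff, the mean activation of all tested compounds plus 3 SD, cut at about 14% in these data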;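 further: 0% = plate median of compound wells and 100% = 30 µM serotonin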
NOD2-RIPK2 inh: NOD2-RIPK2 protein interaction inhibition | O43353 | CHO BLA complementation NOD2-RIPK2, CCF4 ratio | inhibition, % at 4.98 µM | hit rate 0.38% among 360,000; in the data active means inhibition above about 21%;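 further: 0% = vehicle only and 100% = reference blocker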
TLR4 MyD88 comp: blocks binding of human TLR4 to MyD88; hit rate 0.18% among 200,000; O00206+Q99836; inhibition, % at 8.4 µM; AID 861; HeLa CL3-4 TLR4/MyD88 BLA complementation, FRET ratio; in the data active means inhibition above about 25%;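 further: 0% = vehicle and 100% = reference inhibitor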
Target sequence (O00206 whole entry, looked up): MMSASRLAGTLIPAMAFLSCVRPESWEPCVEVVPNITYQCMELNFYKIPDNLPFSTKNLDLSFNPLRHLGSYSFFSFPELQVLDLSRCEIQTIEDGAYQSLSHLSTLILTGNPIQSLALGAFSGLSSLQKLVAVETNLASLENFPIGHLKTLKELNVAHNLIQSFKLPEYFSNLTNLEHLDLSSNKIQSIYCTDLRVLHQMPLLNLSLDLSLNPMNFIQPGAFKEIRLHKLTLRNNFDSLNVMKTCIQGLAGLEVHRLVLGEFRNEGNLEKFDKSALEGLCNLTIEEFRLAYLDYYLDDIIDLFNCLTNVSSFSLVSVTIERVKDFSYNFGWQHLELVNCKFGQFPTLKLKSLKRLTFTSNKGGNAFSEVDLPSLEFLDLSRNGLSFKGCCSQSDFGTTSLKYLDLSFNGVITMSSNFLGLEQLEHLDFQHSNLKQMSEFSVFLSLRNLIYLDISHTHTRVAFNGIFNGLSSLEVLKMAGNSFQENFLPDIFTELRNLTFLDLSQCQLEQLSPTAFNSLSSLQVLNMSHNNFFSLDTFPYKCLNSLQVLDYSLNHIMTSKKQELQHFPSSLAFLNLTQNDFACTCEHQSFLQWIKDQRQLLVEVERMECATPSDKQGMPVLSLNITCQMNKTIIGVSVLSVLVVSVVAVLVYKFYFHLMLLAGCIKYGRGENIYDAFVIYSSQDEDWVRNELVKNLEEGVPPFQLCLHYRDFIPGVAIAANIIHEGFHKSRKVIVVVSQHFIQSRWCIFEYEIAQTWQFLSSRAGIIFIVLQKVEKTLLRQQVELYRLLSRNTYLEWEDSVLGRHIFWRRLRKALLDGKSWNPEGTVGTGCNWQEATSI
Target sequence (Q99836 whole entry, looked up): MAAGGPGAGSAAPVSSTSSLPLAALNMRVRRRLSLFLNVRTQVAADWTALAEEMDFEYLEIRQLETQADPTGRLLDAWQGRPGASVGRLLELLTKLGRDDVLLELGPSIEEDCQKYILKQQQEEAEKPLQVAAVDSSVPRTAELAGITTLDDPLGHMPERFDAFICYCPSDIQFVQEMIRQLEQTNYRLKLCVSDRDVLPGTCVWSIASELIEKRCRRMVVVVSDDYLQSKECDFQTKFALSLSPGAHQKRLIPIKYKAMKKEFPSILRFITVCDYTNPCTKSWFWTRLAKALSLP
ANO1 activ: mouse TMEM16A channel activation, primary screen | Q8BHY3 | HEK293 TMEM16A/YFP-H148Q/I152L, iodide quench fluorescence; hits give low values | B-score at 10 µM | hit rate 0.3% among 340,000 | AID 623877;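 active means fluorescence-ratio B-score plate-corrected deviation score at least 3 library SD below zero, with starting fluorescence score within 5 deviations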;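 further: channel opened by trigger with iodide after compound preincubation; score built on the fluorescence ratio of max minus min over baseline; more negative score means more quench and so TMEM16A activation or potentiation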
TLR9-MyD88 inh: blocks human TLR9 binding to MyD88. CHO BLA complementation TLR9-MyD88, CCF4 FRET ratio. inhibition, % at 4.98 µM. hit rate 0.21% among 340,000. AID 504734;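 active means inhibition above the mean over all tested compounds plus 3 SD, cut at about 21% in these data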;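 further: 0% = DMSO only wells and 100% = clavulanate BLA inhibitor control wells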
OPRM1 ag: counter-screen for mouse HTR2A agonists: human mu opioid receptor agonists | U2OS OPRM1 beta-arrestin PathHunter, luminescence; DMSO 0%, DAMGO 9.3 µM 100% | activation, % at 9.3 µM | hit rate 5.3% among 2,300 | shares compounds with m5-HT2A agonist;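 active means mean activation above the mean of DMSO-only wells plus 3 SD, cut at about 0.5% in these data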
HTR2A ag conf: confirmation of mouse HTR2A serotonin receptor agonists | AID 624381 | hit rate 19% among 2,300 | CHO-K1 PathHunter beta-arrestin recruitment, luminescence; DMSO 0%, 30 µM serotonin 100% | activation, % at 7.6 µM | shares compounds with m5-HT2A agonist;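 active means mean activation across triplicates above the hit threshold derived in the original primary screen, cut at about 15% in these data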
* = called active by the depositor; i = inactive; / = not tested or not shown.

SMILES	ANO1 block	m5-HT2A agonist	NOD2-RIPK2 inh	TLR4 MyD88 comp	ANO1 activ	TLR9-MyD88 inh	OPRM1 ag	HTR2A ag conf
c1ccc(Nc2nc(N3CCNCC3)nc(N3CCOCC3)n2)cc1	i	23*	-27	12	i	1	0	12
CN=c1scc(-c2ccc(F)cc2)n1/N=C/c1ccc(O)c(O)c1	/	16*	2	-2	i	3	0	85*
CN1CCN(C(=O)CN2C(=O)COc3ccc(S(=O)(=O)N4CCOCC4)cc32)CC1	i	18*	-11	/	i	5	-1	12
Nc1cc(=O)[nH]c(SCc2csc(-c3ccccc3)n2)n1	i	19*	-5	12	i	6	-1	-3
CCOC(=O)C1(Cc2cccc(OC)c2)CCN(C/C=C/c2ccccc2)CC1	i	-6	-7	-1	i	-1	/	/
CCN(CC)c1ccc(NC(=O)c2ccccc2)cc1S(=O)(=O)Nc1ccccc1OC	i	-7	-3	2	i	5	/	/
C[C@@H]1ON(C)[C@H]2C[C@H]3c4[nH]c5ccccc5c4CCN3C[C@@H]12	/	22*	-5	/	/	0	0	13
CS(=O)(=O)c1ccc(NS(=O)(=O)c2ccc(Cl)c(C(=O)NCc3ccco3)c2)cc1	/	19*	3	/	i	-10	0	-1
COc1ccc(C=C(NC(=O)c2ccccc2)C(=O)O)cc1OC	/	-1	-9	/	i	-8	/	/
COc1cccc(-n2c(C)nc3cc(C(=O)O)ccc32)c1	i	0	-1	-1	i	3	/	/
Cn1ncc2c(Nc3ccc(O)cc3)nc(Cl)nc21	i	18*	0	/	i	11	-1	-3
CCN(C(=O)CSc1nnc(NCCOC)s1)c1c(N)n(Cc2ccccc2)c(=O)[nH]c1=O	/	10	6	/	i	16	/	/
Cc1cc2nc3n(c2cc1C)CC1CC(C(=O)NCc2cccc(Br)c2)N(C)C31 (configuration not stated)	i	1	2	/	i	-5	/	/
O=c1cc(-c2cccs2)oc2ccc(Cl)cc12	i	-3	-11	6	i	-4	/	/
Cc1c(Cl)c([N+](=O)[O-])nn1CC(=O)NCc1cccs1	i	3	-3	10	i	-6	/	/
Nc1ccc(CCc2ccc(N)cc2)cc1	i	-6	0	/	i	3	/	/
c1cncc(CNc2nc(N3CCOCC3)nc(N3CCOCC3)n2)c1	i	16*	-15	-3	i	-16	0	-5
O=c1[nH]c(C2CCN(S(=O)(=O)c3ccc(F)cc3)CC2)nc2c1nnn2Cc1ccc2c(c1)OCCO2	i	15*	1	/	i	-10	-1	-4
CC[C@@]1(C(=O)OC)N[C@H](CN(C)C(=O)NC(C)C)[C@@H]2C(=O)N(Cc3ccccc3)C(=O)[C@@H]21	/	-4	1	/	/	12	/	/
COc1cccc(-c2nc(NC3CCCC3)c3ccccc3n2)c1O	i	78*	3	/	i	3	0	81*
O=c1c2ccccc2c(C=Nc2cccc(S(=O)(=O)NC3=NCCCCC3)c2)c(O)n1Cc1ccccc1	i	-1	-3	/	i	2	/	/
CC(=O)c1sc(NC(=O)c2cc(S(=O)(=O)N3CCOCC3)ccc2F)nc1C	/	15*	-2	/	i	-13	-1	-1
CS(=O)(=O)c1ccc(Cl)c(NC(=O)COC(=O)c2cccc(S(=O)(=O)N3CCCCC3)c2)c1	i	2	-16	/	i	-6	/	/
Clc1ccc(CN2CCN(c3ncccn3)CC2)cc1	i	29*	4	/	i	0	0	117*
Cc1cccc(C(=O)N2CCc3ccccc3C2)c1[N+](=O)[O-]	i	0	6	-4	i	-6	/	/
SMILES	ANO1 block	m5-HT2A agonist	NOD2-RIPK2 inh	TLR4 MyD88 comp	ANO1 activ	TLR9-MyD88 inh	OPRM1 ag	HTR2A ag conf
COc1ccc(/C=C2\C(=N)N3N=C(CC(=O)N4CCOCC4)SC3=NC2=O)cc1	i	1	9	/	i	-3	/	/
COCCCNC(=O)CN1C(=O)CSc2ncccc21	i	18*	-1	12	i	-12	-1	-4
Cc1nnc(N2C(=O)C(=O)/C(=C(/O)c3ccc4c(c3)CC(C)O4)C2c2ccccc2F)s1 (configuration not stated)	i	2	1	/	i	5	/	/
Cc1cccc(NC(=O)C(=O)NNC(=O)c2ccc(C(C)(C)C)cc2)c1	i	-11	-5	/	i	-13	/	/
COc1ccc(CNS(=O)(=O)c2ccc(Br)s2)cc1	i	-8	-14	/	/	-6	/	/
CCCCCNC(=O)C(c1ccncc1)n1c(=O)c(-c2ccco2)nc2ccccc21 (configuration not stated)	/	6	-11	/	/	/	/	/
c1nc(N2CCN(Cc3ccc4c(c3)OCO4)CC2)c2[nH]cnc2n1	i	20*	-5	-7	i	-6	0	75*
O=C(CSc1nc(-c2cccs2)nc2ccccc12)NC1CCS(=O)(=O)C1 (configuration not stated)	/	19*	-12	/	i	-6	0.5*	-2
COc1cc(CNCCc2ccccc2)cc(Cl)c1OCc1ccccc1	i	20*	1	1	i	5	1.2*	3
O=C(c1ccc(-c2ccccc2)cc1)C1CCCN(C(=O)c2ccncc2)C1 (configuration not stated)	i	-7	9	-9	i	3	/	/
COC(C(=O)NNS(=O)(=O)c1ccccc1[N+](=O)[O-])c1ccccc1 (configuration not stated)	/	18*	-9	/	i	2	0	-1
COc1ccc(OC)c2sc(N(CCN(C)C)C(=O)c3cc(Cl)sc3Cl)nc12	i	-6	-14	-6	i	-3	/	/
COCC(C)NC(=O)CCSc1nc(-c2ccc(OC)cc2)cc(C(F)(F)F)n1 (configuration not stated)	i	-3	8	5	i	-1	/	/
CCc1ccc(S(=O)(=O)Nc2ccncc2)cc1	i	15*	-4	/	i	-2	-1	-3
CCCCn1c(N)c(Sc2ccc(Cl)cc2)c(=O)[nH]c1=O	i	2	-1	-2	i	5	/	/
O=C(CC1Sc2ccccc2NC1=O)NNC(=O)Nc1ccc(Cl)cc1 (configuration not stated)	i	3	-10	/	i	-1	/	/
O=C(CCN1CCN(c2ccccc2F)CC1)Nc1ccc2c(c1)OCO2	i	18*	-4	2	i	2	0	59*
Nc1c(/C=C2/C=CC(=O)C(O)=C2)c(=O)nc2sc(CC(=O)N3CCCC3)nn12	i	5	-3	/	i	4	/	/
CCCCN(C)C(=O)c1sc(=O)n(Cc2cc(Cl)ccc2OC)c1C	/	17*	-5	/	/	/	-1	-6
